{
  "source": "PubChem BioAssay AID1259343",
  "about": "(VanderVen Lab, College of Veterinary Medicine, Cornell …, 2017)",
  "note": "The whole screen tested about 6,200 compounds, of which about 2,900 (47%) were called active. No stated cut-off is given here; in the data, active means inhibition above about 50%; inactive means the rest. The set was probably picked from earlier hits. The list shows a part of the results.",
  "data": [
    {"assay": "Mycobacterium tuberculosis growth inhibition, primary screen (AID 1259343)", "settings": "inhibition: at 10 µM, active compounds read high; outcome: 10 uM", "values": [
      {"smiles": "Cc1cccc(C(=O)Nc2cc(C3CC3)nn2-c2nc(C)cc(=O)[nH]2)c1", "inhibition": "100% (active)"},
      {"smiles": "OC(c1cn2cc(-c3ccc(F)cc3)nc2s1)(C(F)(F)F)C(F)(F)F", "inhibition": "15.3% (inactive)"},
      {"smiles": "Nc1cccc(-c2cc(Nc3ccc(Oc4ccccc4)cc3)ncn2)c1", "inhibition": "9.35% (inactive)"},
      {"smiles": "Cc1cc(C(O)c2ncc(-c3ccc(Cl)cc3)[nH]2)ccc1F", "note": "(stereo unspecified)", "inhibition": "84.8% (active)"},
      {"smiles": "c1csc(-c2nc(SCC3COc4ccccc4O3)n[nH]2)c1", "note": "(stereo unspecified)", "inhibition": "-27.5% (inactive)"},
      {"smiles": "Cc1noc(CNC(C)(C)Cc2ccc(Br)cc2)n1", "inhibition": "-9.14% (inactive)"},
      {"smiles": "O=S(=O)(Nc1ccc(Br)cc1Cl)c1ccc(F)cc1", "inhibition": "50.5% (active)"},
      {"smiles": "O=C1N=C2OC=C(C(=O)Nc3ccc(-n4cccc4)cc3)N2CCN1", "inhibition": "89.4% (active)"},
      {"smiles": "CN(C1CCCCC1)S(=O)(=O)NCC1Cc2ccccc2O1", "note": "(stereo unspecified)", "inhibition": "-12.8% (inactive)"},
      {"smiles": "C=Cc1ccc(CSc2nccn(-c3ccc(C)cc3)c2=O)cc1", "inhibition": "95.7% (active)"},
      {"smiles": "CCCOC(=O)c1cc(Br)ccc1NC(=O)c1ccc(C)nc1", "inhibition": "8.93% (inactive)"},
      {"smiles": "O=C(Nc1ccc(-n2cccc2)cc1)C1=CN2CCN(Cc3cscn3)C(=O)N=C2O1", "inhibition": "4.33% (inactive)"},
      {"smiles": "Cc1nc2ccc(I)cn2c1C=NNc1ccc2ccccc2c1", "inhibition": "60.2% (active)"},
      {"smiles": "COc1ccc(C2=NOC(CNCc3cccc(F)c3)C2)cc1", "note": "(stereo unspecified)", "inhibition": "76.2% (active)"},
      {"smiles": "CCOc1ccc(N2C(=O)C3N=NN(Cc4cccc(C)c4)C3C2=O)cc1", "note": "(stereo unspecified)", "inhibition": "78.4% (active)"},
      {"smiles": "Cc1cc(=O)n2[nH]c(C(F)(F)F)c(-c3ccc(Cl)cc3)c2n1", "inhibition": "61.6% (active)"},
      {"smiles": "CC(C)Cn1c(-c2ccco2)nc2c(c(=O)c3ccccc3n2C)c1=O", "inhibition": "-27.4% (inactive)"},
      {"smiles": "COC(=O)CNC(=O)c1ccc([N+](=O)[O-])o1", "inhibition": "44.5% (inactive)"},
      {"smiles": "c1coc(-c2cc(CSc3nnc(Cc4cccs4)n3C3CC3)no2)c1", "inhibition": "-54.4% (inactive)"},
      {"smiles": "Cc1nc(-n2nc(C3CC3)cc2NC(=O)c2ccc(F)cc2)[nH]c(=O)c1C", "inhibition": "101% (active)"},
      {"smiles": "OCn1nc(-c2ccc(Cl)cc2Cl)oc1=S", "inhibition": "75.9% (active)"},
      {"smiles": "CCCc1cc(N2CC(C)CC(C)C2)n2nc3nc(C)cc(C)c3c2n1", "note": "(stereo unspecified)", "inhibition": "-1.46% (inactive)"},
      {"smiles": "Cc1oc(-c2ccc(C(F)(F)F)cc2)nc1CN(C)CC1COc2ccccc2O1", "note": "(stereo unspecified)", "inhibition": "53.7% (active)"},
      {"smiles": "O=C(c1cnn2cccnc12)N1CCOc2ccc(C(O)C(c3ccccc3)c3ccccc3)cc2C1", "note": "(stereo unspecified)", "inhibition": "-21.2% (inactive)"},
      {"smiles": "O=C(c1ccc(-c2ccc(O)cc2)nc1)N1CCC(CCc2ccccc2)CC1", "inhibition": "83.7% (active)"},
      {"smiles": "CC1(Oc2ccccc2-c2ccno2)CCN(Cc2ccc(-c3ccccc3)o2)C1", "note": "(stereo unspecified)", "inhibition": "25.5% (inactive)"},
      {"smiles": "CC(C)Cc1nc(CN(C)Cc2ccc3c(c2)CCO3)no1", "inhibition": "21.8% (inactive)"},
      {"smiles": "CS(=O)c1ccccc1C(=O)OCc1c(Cl)cccc1Cl", "note": "(stereo unspecified)", "inhibition": "30.8% (inactive)"},
      {"smiles": "CCc1cc(=O)[nH]c(-n2nc(C)cc2N)n1", "inhibition": "83.4% (active)"},
      {"smiles": "Cc1cccc(C)c1OCc1cc(C(=O)N2CCCC(c3ccccc3)C2)no1", "note": "(stereo unspecified)", "inhibition": "47.2% (inactive)"},
      {"smiles": "CC(O)CN1CCN(C(=O)c2cc(Cl)c(Cl)n2C)CC1", "note": "(stereo unspecified)", "inhibition": "-16.4% (inactive)"},
      {"smiles": "CN1C(=CC=NN=c2sc3ccccc3n2C)C(C)(C)c2ccccc21", "inhibition": "4.19% (inactive)"},
      {"smiles": "Cc1[nH]n(-c2nc3ccccc3s2)c(=O)c1C=NC(C)c1ccccc1", "note": "(stereo unspecified)", "inhibition": "86.9% (active)"},
      {"smiles": "O=C(Nc1nc(-c2c[nH]c3ccccc23)cs1)c1ccc(F)cc1Cl", "inhibition": "17% (inactive)"},
      {"smiles": "CC(C)(C)c1csc(NC(=O)C23CC4CC(CC(C4)C2)C3)n1", "inhibition": "61.1% (active)"},
      {"smiles": "CNS(=O)(=O)c1ccc(C(=O)N2CCc3ccccc32)o1", "inhibition": "89.9% (active)"},
      {"smiles": "Cn1ccsc1=NC(=O)c1csc(-c2ccc(Cl)cc2)n1", "inhibition": "15.8% (inactive)"},
      {"smiles": "Clc1ccc(CSc2ncccn2)cc1", "inhibition": "55.1% (active)"},
      {"smiles": "CC1CCC(C(C)C)C(OC(=O)COC(=O)c2ccc([N+](=O)[O-])o2)C1", "note": "(stereo unspecified)", "inhibition": "10.8% (inactive)"},
      {"smiles": "COc1ccc(-c2nc(CN(C)Cc3ccc4nsnc4c3)c(C)o2)c(C)c1C", "inhibition": "12.7% (inactive)"},
      {"smiles": "Cc1ccc(C=NNC(=S)NCCCN2CCOCC2)s1", "inhibition": "102% (active)"},
      {"smiles": "O=C(O)c1cnc(/C=C/c2cnn(-c3ccc(Cl)cc3)c2)s1", "inhibition": "62.2% (active)"},
      {"smiles": "C(=NNc1nc2ccccc2[nH]1)c1c(-c2ccccc2)[nH]c2ccccc12", "inhibition": "28.8% (inactive)"},
      {"smiles": "CC(C)Oc1ncccc1CNC(=O)N1CCc2ccccc21", "inhibition": "28.7% (inactive)"},
      {"smiles": "COc1ccc2cc(-c3[nH]ncc3CNC(C)Cc3cccs3)ccc2c1", "note": "(stereo unspecified)", "inhibition": "50.1% (active)"},
      {"smiles": "CC(NC(=O)CN(C)CC(=O)Nc1ccc(Cl)c(Cl)c1)c1ccco1", "note": "(stereo unspecified)", "inhibition": "86.6% (active)"},
      {"smiles": "Cc1cc(C)cc(N2C(=O)C3N=NN(c4ccc(Br)c(C)c4)C3C2=O)c1", "note": "(stereo unspecified)", "inhibition": "89% (active)"},
      {"smiles": "Cc1csc(C(C#N)C(=O)CSc2nnc(NC3CC3)s2)n1", "note": "(stereo unspecified)", "inhibition": "28.8% (inactive)"},
      {"smiles": "S=C(NN=C1CC2CC=CC12)NC1CCCCC1", "note": "(stereo unspecified)", "inhibition": "1.05% (inactive)"},
      {"smiles": "O=C(CN1CCCCCC1)Nc1ccc(C(F)(F)F)cc1", "inhibition": "71.2% (active)"},
      {"smiles": "CCCc1nc(-c2ccc(S(N)(=O)=O)cc2)cs1", "inhibition": "-6.09% (inactive)"},
      {"smiles": "CN=c1scc(-c2ccco2)n1N=Cc1cc(Br)c(O)c(OC)c1", "inhibition": "82.5% (active)"},
      {"smiles": "CC(=NNc1ncnc2sc(C)c(C)c12)c1ccc(Cl)s1", "inhibition": "47.1% (inactive)"},
      {"smiles": "CCOC(=O)C1(CCOc2ccccc2)CCN(Cc2nc(C(C)C)cs2)CC1", "inhibition": "inactive"},
      {"smiles": "N#CC(=Cc1ccccc1I)c1nc(-c2ccccc2)cs1", "inhibition": "10.6% (inactive)"},
      {"smiles": "C=CCN=c1scc(-c2ccc(Cl)c(Cl)c2)n1N=Cc1cccnc1", "inhibition": "68.1% (active)"},
      {"smiles": "CN=c1scc(-c2ccc(F)cc2)n1N=Cc1cccc(C(F)(F)F)c1", "inhibition": "-44.1% (inactive)"},
      {"smiles": "O=C(Nc1ccc(Oc2ccccc2F)cc1)C1CCN(CCCn2cccn2)CC1", "inhibition": "86.6% (active)"},
      {"smiles": "COCC(=O)Nc1cccc(-c2ccc3c(c2)OCCO3)c1", "inhibition": "63.2% (active)"},
      {"smiles": "CN(CCNc1ccc2c(c1)C(=O)CCC2)c1ccccc1", "inhibition": "75.6% (active)"},
      {"smiles": "CC(=O)NCc1ccc(-c2nc(CCc3ccccc3)sc2C)s1", "inhibition": "28% (inactive)"},
      {"smiles": "NC(c1csc(Nc2nncc3ccccc23)n1)c1ccccc1Cl", "note": "(stereo unspecified)", "inhibition": "58.8% (active)"},
      {"smiles": "c1ccc(-c2ccc(-c3nccn3CCn3ccnc3)s2)cc1", "inhibition": "-34.9% (inactive)"},
      {"smiles": "O=C(CCl)NC(=O)NCc1cccs1", "inhibition": "-19.2% (inactive)"},
      {"smiles": "CC(Oc1ccc(C(N)=O)cc1)C(=O)c1ccc(Br)cc1", "note": "(stereo unspecified)", "inhibition": "71.9% (active)"},
      {"smiles": "O=c1ccc(-c2cccc(Br)c2)nn1Cc1ccc(F)cc1", "inhibition": "8.75% (inactive)"}
    ]}
  ]
}
